Assay results published in PubChem BioAssay AID1159580 (chemical genetic matrix, 2015).
Where “and” joins values, the source holds several entries; their conditions need not be identical. Equal entries are not always repeated. The whole screen tested about 5,500 compounds, of which about 2,000 (36%) were called active. Roughly 18% stayed inconclusive and do not appear here. Rule as the data show it: active = normalized growth mostly below about 0.91 (no sharp cut-off); inconclusive = no clear call, values can overlap the other calls; inactive = mostly above about 0.92. Some of the results follow.

Assay: chemical genetic growth profiling, strain panel (AID 1159580);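 also: tested at 20 µM; growth read once vehicle control cultures reached saturation at 30 °C; 1 = growth at the plate median or of vehicle wells; lower values mean less growth of the strain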
Conditions: S. cerevisiae deletion strains, growth OD

Measured: normalized growth

COc1cc(C)c2c(=O)cc(-c3ccccc3)oc2c1
0.914 (inactive) and 0.876 (active): locus YJL095W, strain BCK1, stronger effect = lower value
active: locus YAL030W, strain snc1, stronger effect = lower value 0.928 | locus YBL061C, strain skt5, stronger effect = lower value 0.915 | locus YBR023C, strain chs3, stronger effect = lower value 0.913 | locus YCL011C, strain gbp2, stronger effect = lower value 0.891 | locus YCR088W, strain abp1, stronger effect = lower value 0.92 | locus YDL040C, strain nat1, stronger effect = lower value 0.93 | locus YDR137W, strain rgp1, stronger effect = lower value 0.762 | locus YDR392W, strain spt3, stronger effect = lower value 0.47 | locus YEL003W, strain gim4, stronger effect = lower value 0.893 | locus YER155C, strain BEM2 (second series), stronger effect = lower value 0.505 | locus YGL167C, strain pmr1, stronger effect = lower value 0.913 | locus YGL240W, strain doc1, stronger effect = lower value 0.856 | locus YGL253W, strain hxk2, stronger effect = lower value 0.909 | locus YHR142W, strain chs7, stronger effect = lower value 0.73 | locus YJL095W, strain BCK1 (second series), stronger effect = lower value 0.919 | locus YJL129C, strain trk1, stronger effect = lower value 0.833 | locus YJL164C, strain tpk1, stronger effect = lower value 0.909 | locus YJL166W, strain qcr8, stronger effect = lower value 0.893 | locus YJR066W, strain TOR1, stronger effect = lower value 0.814 | locus YKL160W, strain elf1, stronger effect = lower value 0.884 | locus YKR026C, strain gcn3, stronger effect = lower value 0.92 | locus YLR027C, strain aat2, stronger effect = lower value 0.917 | locus YLR113W, strain HOG1, stronger effect = lower value 0.721 | locus YLR221C, strain rsa3, stronger effect = lower value 0.887 | locus YLR262C, strain YPT6 (second series), stronger effect = lower value 0.757 | locus YLR320W, strain mms22, stronger effect = lower value 0.728 | locus YLR342W, strain FKS1, stronger effect = lower value 0.901 | locus YMR205C, strain PFK2, stronger effect = lower value 0.791 | locus YNL071W, strain lat1, stronger effect = lower value 0.687 | locus YNL183C, strain NPR1, stronger effect = lower value 0.796 | locus YOR184W, strain ser1, stronger effect = lower value 0.866 | locus YOR231W, strain MKK1, stronger effect = lower value 0.857 | locus YOR265W, strain rbl2, stronger effect = lower value 0.922 | locus YOR270C, strain vph1, stronger effect = lower value 0.701 | locus YOR290C, strain snf2, stronger effect = lower value 0.82 | locus YPL051W, strain arl3, stronger effect = lower value 0.904 | locus YPL078C, strain atp4, stronger effect = lower value 0.886
inactive: locus YAL021C, strain ccr4, stronger effect = lower value 0.983 | locus YAL026C, strain drs2, stronger effect = lower value 0.922 | locus YBR009C, strain hhf1, stronger effect = lower value 0.946 | locus YBR021W, strain FUR4, stronger effect = lower value 0.921 | locus YBR171W, strain sec66, stronger effect = lower value 0.911 | locus YBR229C, strain ROT2, stronger effect = lower value 0.984 | locus YBR231C, strain swc5, stronger effect = lower value 0.925 | locus YBR279W, strain paf1, stronger effect = lower value 0.942 | locus YCL016C, strain dcc1, stronger effect = lower value 0.93 | locus YCL029C, strain bik1, stronger effect = lower value 0.968 | locus YCL061C, strain MRC1, stronger effect = lower value 0.927 | locus YCL069W, strain vba3, stronger effect = lower value 0.939 | locus YDL005C, strain med2, stronger effect = lower value 0.956 | locus YDL035C, strain GPR1, stronger effect = lower value 1.01 | locus YDL074C, strain BRE1, stronger effect = lower value 0.896 | locus YDL101C, strain DUN1, stronger effect = lower value 0.948 | locus YDL134C, strain PPH21, stronger effect = lower value 0.998 | locus YDL185W, strain tfp1, stronger effect = lower value 0.979 | locus YDL192W, strain arf1, stronger effect = lower value 0.966 | locus YDR001C, strain nth1, stronger effect = lower value 0.938 | locus YDR069C, strain doa4, stronger effect = lower value 0.941 | locus YDR101C, strain arx1, stronger effect = lower value 0.989 | locus YDR150W, strain NUM1, stronger effect = lower value 1.02 | locus YDR159W, strain sac3, stronger effect = lower value 0.9 | locus YDR162C, strain NBP2, stronger effect = lower value 0.996 | locus YDR195W, strain ref2 1 | locus YDR297W, strain sur2, stronger effect = lower value 0.927 | locus YDR318W, strain mcm21, stronger effect = lower value 0.968 | locus YDR334W, strain swr1, stronger effect = lower value 0.938 | locus YDR335W, strain msn5, stronger effect = lower value 0.942 | locus YDR388W, stronger effect = lower value 0.967 | locus YDR502C, strain sam2, stronger effect = lower value 0.977 | locus YEL037C, strain rad23, stronger effect = lower value 0.942 | locus YEL061C, strain CIN8 (second series), stronger effect = lower value 0.926 | locus YEL061C, strain CIN8, stronger effect = lower value 0.985 | locus YER015W, strain faa2, stronger effect = lower value 0.945 | locus YER016W, strain bim1, stronger effect = lower value 0.935 | locus YER110C, stronger effect = lower value 0.963 | locus YER111C, strain swi4, stronger effect = lower value 0.96 | locus YER155C, strain BEM2, stronger effect = lower value 0.973 | locus YER167W, strain BCK2, stronger effect = lower value 0.994 | locus YFR010W, strain ubp6, stronger effect = lower value 0.933 | locus YGL078C, strain dbp3, stronger effect = lower value 0.972 | locus YGL086W, strain mad1, stronger effect = lower value 0.973 | locus YGL173C, strain kem1, stronger effect = lower value 0.935 | locus YGL227W, strain vid30, stronger effect = lower value 0.924 | locus YGL248W, strain PDE1, stronger effect = lower value 0.955 | locus YGR078C, strain PAC10, stronger effect = lower value 0.955 | locus YGR135W, strain pre9, stronger effect = lower value 0.98 | locus YGR252W, strain gcn5, stronger effect = lower value 0.96 | locus YHR013C, strain ard1, stronger effect = lower value 0.904 | locus YHR027C, strain rpn1, stronger effect = lower value 0.94 | locus YHR030C, strain SLT2, stronger effect = lower value 0.995 and 0.867 | locus YHR079C, strain IRE1 (second series), stronger effect = lower value 0.974 | locus YHR079C, strain IRE1, stronger effect = lower value 0.868 | locus YHR094C, strain hxt1, stronger effect = lower value 0.965 | locus YHR129C, strain ARP1, stronger effect = lower value 0.976 | locus YHR200W, strain rpn10, stronger effect = lower value 0.963 | locus YIL066C, strain RNR3, stronger effect = lower value 0.996 | locus YIL073C, strain SPO22, stronger effect = lower value 0.949 | locus YIL125W, strain kgd1, stronger effect = lower value 0.964 | locus YIR030C, strain dcg1, stronger effect = lower value 0.958 | locus YJL092W, strain hpr5, stronger effect = lower value 0.923 | locus YJL115W, strain asf1, stronger effect = lower value 0.955 | locus YJL134W, strain LCB3, stronger effect = lower value 0.987 | locus YJL154C, strain vps35, stronger effect = lower value 0.942 | locus YJL168C, strain set2, stronger effect = lower value 0.969 | locus YJL187C, strain SWE1 (second series), stronger effect = lower value 0.954 | locus YJL187C, strain SWE1, stronger effect = lower value 0.933 | locus YJR043C, strain POL32, stronger effect = lower value 1.03 | locus YKL009W, strain mrt4, stronger effect = lower value 0.954 | locus YKL068W, stronger effect = lower value 0.966 | locus YKL085W, strain MDH1 (second series), stronger effect = lower value 0.965 | locus YKL085W, strain MDH1, stronger effect = lower value 0.965 | locus YKR001C, strain vps1, stronger effect = lower value 0.982 | locus YKR091W, strain srl3, stronger effect = lower value 0.934 | locus YLL001W, strain dnm1, stronger effect = lower value 0.932 | locus YLL026W, stronger effect = lower value 0.944 | locus YLL041C, strain sdh2, stronger effect = lower value 0.935 | locus YLR039C, strain RIC1, stronger effect = lower value 1.08 | locus YLR058C, strain SHM2, stronger effect = lower value 0.975 | locus YLR102C, strain apc9, stronger effect = lower value 0.974 | locus YLR258W, strain gsy2, stronger effect = lower value 0.921 | locus YLR262C, strain YPT6, stronger effect = lower value 1.05 | locus YLR268W, strain sec22, stronger effect = lower value 0.958 | locus YLR330W, strain CHS5, stronger effect = lower value 0.973 | locus YLR342W, strain FKS1 (second series), stronger effect = lower value 0.979 | locus YLR357W, strain rsc2, stronger effect = lower value 0.87 | locus YLR370C, strain arc18, stronger effect = lower value 0.945 | locus YLR371W, strain rom2, stronger effect = lower value 0.966 | locus YLR384C, strain iki3, stronger effect = lower value 0.925 | locus YLR418C, strain cdc73, stronger effect = lower value 0.843 | locus YML016C, strain PPZ1, stronger effect = lower value 0.972 | locus YML032C, strain rad52, stronger effect = lower value 0.968 | locus YML120C, strain ndi1, stronger effect = lower value 0.941 | locus YML124C, strain tub3, stronger effect = lower value 0.973 | locus YMR058W, strain fet3, stronger effect = lower value 0.917 | locus YMR078C, strain ctf18, stronger effect = lower value 0.952 | locus YMR125W, strain sto1, stronger effect = lower value 0.929 | locus YMR129W, stronger effect = lower value 0.937 | locus YMR223W, strain ubp8, stronger effect = lower value 0.967 | locus YMR231W, strain pep5, stronger effect = lower value 0.951 | locus YMR307W, strain GAS1, stronger effect = lower value 1.23 | locus YNL067W, strain RPL9B, stronger effect = lower value 0.964 | locus YNL209W, strain ssb2, stronger effect = lower value 0.961 | locus YNL233W, strain BNI4, stronger effect = lower value 0.952 | locus YNL248C, strain rpa49, stronger effect = lower value 0.912 | locus YNL250W, strain rad50, stronger effect = lower value 0.953 | locus YNL271C, strain bni1, stronger effect = lower value 0.944 | locus YNL298W, strain CLA4, stronger effect = lower value 0.953 | locus YNL307C, strain MCK1, stronger effect = lower value 0.918 | locus YNL322C, strain KRE1 (second series), stronger effect = lower value 0.932 | locus YNR049C, strain mso1, stronger effect = lower value 0.924 | locus YNR052C, strain pop2, stronger effect = lower value 0.958 | locus YOL006C, strain TOP1, stronger effect = lower value 0.686 | locus YOL012C, strain htz1 1.23 | locus YOL147C, strain pex11, stronger effect = lower value 0.97 | locus YOR001W, strain rrp6, stronger effect = lower value 0.932 | locus YOR061W, strain CKA2, stronger effect = lower value 0.979 | locus YOR069W, strain VPS5, stronger effect = lower value 0.979 | locus YOR070C, strain gyp1, stronger effect = lower value 0.93 | locus YOR080W, strain dia2, stronger effect = lower value 0.943 | locus YOR083W, strain WHI5, stronger effect = lower value 0.907 | locus YOR106W, strain vam3, stronger effect = lower value 0.896 | locus YOR136W, strain idh2, stronger effect = lower value 0.972 | locus YOR144C, strain elg1, stronger effect = lower value 0.968 | locus YOR316C, strain cot1, stronger effect = lower value 0.966 | locus YPL106C, strain sse1, stronger effect = lower value 0.852 | locus YPL240C, strain hsp82, stronger effect = lower value 0.934 | locus YPL256C, strain CLN2, stronger effect = lower value 0.872 | locus YPR119W, strain clb2, stronger effect = lower value 0.973 | locus YPR141C, strain kar3, stronger effect = lower value 0.954 | locus YPR163C, strain tif3, stronger effect = lower value 0.982 | locus YPR167C, strain met16, stronger effect = lower value 0.958 | strain wtn01, stronger effect = lower value 0.968
